# What was measured:
# Assay in all cases: yeast three-hybrid, YBZ-1, SC-Leu-His + 0.5 mM 3-AT, 4 days
# Settings in all cases: tags: N-Gal4 AD-HA kept; label: inside an RPR1-promoter hybrid RNA with tandem MS2 sites; ssRNA
# PUM1 PUF domain R1-RSS = PUM1 PUF domain R1-RSS (Homo sapiens, UniProt Q14671 828-1176, S863R;R864S;Q867S)
# How it was run: (§1)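 The interaction score is the logarithmic change in variant frequency from input to selection. It uses log2, with a pseudocount of 1 for absent variants, and frequencies came from PCR-amplified, Illumina-sequenced repeat regions. The libraries were Pumilio-1 PUF domains randomized at the three base-contacting residues per repeat, co-expressed with matching RNA elements in strain YBZ-1 (LexA–MS2 coat fusion, HIS3 reporter). Plating lasted four days on SC-Leu (input) or SC-Leu-His + 0.5 mM 3-AT (selection).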
# PUM1 PUF domain R3-LFR = PUM1 PUF domain R3-LFR (Homo sapiens, UniProt Q14671 828-1176, C935L;R936F;Q939R)
# How it was run: as §1
# PUM1 PUF domain R3-FRD = PUM1 PUF domain R3-FRD (Homo sapiens, UniProt Q14671 828-1176, C935F;Q939D)
# How it was run: as §1
# PUM1 PUF domain R4-GMG = PUM1 PUF domain R4-GMG (Homo sapiens, UniProt Q14671 828-1176, N971G;H972M;Q975G)
# How it was run: as §1
# PUM1 PUF domain R4-VNG = PUM1 PUF domain R4-VNG (Homo sapiens, UniProt Q14671 828-1176, N971V;H972N;Q975G)
# How it was run: as §1
# PUM1 PUF domain R8-PWN = PUM1 PUF domain R8-PWN (Homo sapiens, UniProt Q14671 828-1176, N1122P;Y1123W;Q1126N)
# How it was run: as §1
# PUM1 PUF domain R5-TRL = PUM1 PUF domain R5-TRL (Homo sapiens, UniProt Q14671 828-1176, C1007T;Q1011L)
# How it was run: as §1
# PUM1 PUF domain R5-PFP = PUM1 PUF domain R5-PFP (Homo sapiens, UniProt Q14671 828-1176, C1007P;R1008F;Q1011P)
# How it was run: as §1
# PUM1 PUF domain R3-PYL = PUM1 PUF domain R3-PYL (Homo sapiens, UniProt Q14671 828-1176, C935P;R936Y;Q939L)
# How it was run: as §1
# PUM1 PUF domain R6-THR = molecular target: T1, PUM1 PUF domain R6-THR (Homo sapiens, UniProt Q14671 828-1176, N1043T;Y1044H;Q1047R)
# T1 sequence: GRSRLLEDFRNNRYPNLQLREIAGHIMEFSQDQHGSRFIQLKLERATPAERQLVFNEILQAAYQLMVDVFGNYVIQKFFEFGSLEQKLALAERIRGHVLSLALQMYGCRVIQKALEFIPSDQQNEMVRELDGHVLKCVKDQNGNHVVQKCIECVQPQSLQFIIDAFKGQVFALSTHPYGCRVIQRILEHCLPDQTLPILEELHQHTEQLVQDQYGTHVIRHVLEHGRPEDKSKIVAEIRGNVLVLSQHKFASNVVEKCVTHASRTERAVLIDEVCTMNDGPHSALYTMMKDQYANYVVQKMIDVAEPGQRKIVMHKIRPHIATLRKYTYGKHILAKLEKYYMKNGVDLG
# How it was run: as §1
sequence,measurement,setting,value
GGCUAGAACUAGUGGAUCCCCCGGCGCCCGGCGGCUCGAGCCCGGGUAAGUGUAAAUCGUCUGCAUGCCGCCGGGCGCCAUGCCUGCAGGUCGACUCUAGAAAACAUG,binding signal,PUM1 PUF domain R1-RSS,3.93 log2 enrichment (interaction score)
GGCUAGAACUAGUGGAUCCCCCGGCGCCCGGCGGCUCGAGCCCGGGUAAGUGUAAGUAGUCUGCAUGCCGCCGGGCGCCAUGCCUGCAGGUCGACUCUAGAAAACAUG,binding signal,PUM1 PUF domain R3-LFR,5.96 log2 enrichment (interaction score)
same,binding signal,PUM1 PUF domain R3-FRD,5.68 log2 enrichment (interaction score)
GGCUAGAACUAGUGGAUCCCCCGGCGCCCGGCGGCUCGAGCCCGGGUAAGUGUAUAUAGUCUGCAUGCCGCCGGGCGCCAUGCCUGCAGGUCGACUCUAGAAAACAUG,binding signal,PUM1 PUF domain R4-GMG,2.85 log2 enrichment (interaction score)
same,binding signal,PUM1 PUF domain R4-VNG,2.54 log2 enrichment (interaction score)
GGCUAGAACUAGUGGAUCCCCCGGCGCCCGGCGGCUCGAGCCCGGGUAAGCGUAAAUAGUCUGCAUGCCGCCGGGCGCCAUGCCUGCAGGUCGACUCUAGAAAACAUG,binding signal,PUM1 PUF domain R8-PWN,3.44 log2 enrichment (interaction score)
GGCUAGAACUAGUGGAUCCCCCGGCGCCCGGCGGCUCGAGCCCGGGUAAGUGUAAAUUGUCUGCAUGCCGCCGGGCGCCAUGCCUGCAGGUCGACUCUAGAAAACAUG,binding signal,PUM1 PUF domain R1-RSS,3.21 log2 enrichment (interaction score)
GGCUAGAACUAGUGGAUCCCCCGGCGCCCGGCGGCUCGAGCCCGGGUAAGUGUUAAUAGUCUGCAUGCCGCCGGGCGCCAUGCCUGCAGGUCGACUCUAGAAAACAUG,binding signal,PUM1 PUF domain R5-TRL,2.18 log2 enrichment (interaction score)
GGCUAGAACUAGUGGAUCCCCCGGCGCCCGGCGGCUCGAGCCCGGGUAAGUGUAAUUAGUCUGCAUGCCGCCGGGCGCCAUGCCUGCAGGUCGACUCUAGAAAACAUG,binding signal,PUM1 PUF domain R3-LFR,5 log2 enrichment (interaction score)
GGCUAGAACUAGUGGAUCCCCCGGCGCCCGGCGGCUCGAGCCCGGGUAAGUGUAAAUAGUCUGCAUGCCGCCGGGCGCCAUGCCUGCAGGUCGACUCUAGAAAACAUG,binding signal,PUM1 PUF domain R5-PFP,4.69 log2 enrichment (interaction score)
same,binding signal,PUM1 PUF domain R5-TRL,3.3 log2 enrichment (interaction score)
same,binding signal,PUM1 PUF domain R3-PYL,5.55 log2 enrichment (interaction score)
same,binding signal,PUM1 PUF domain R4-GMG,1.25 log2 enrichment (interaction score)
same,binding signal,PUM1 PUF domain R3-LFR,1.74 log2 enrichment (interaction score)
same,binding signal,PUM1 PUF domain R6-THR,3.12 log2 enrichment (interaction score)
GGCUAGAACUAGUGGAUCCCCCGGCGCCCGGCGGCUCGAGCCCGGGUAAGUGUAAAUGGUCUGCAUGCCGCCGGGCGCCAUGCCUGCAGGUCGACUCUAGAAAACAUG,binding signal,PUM1 PUF domain R1-RSS,2.55 log2 enrichment (interaction score)

# Reference: publication PMC8384837, “Expanding the binding specificity for RNA recognition by a PUF domain”
